Experimental findings from PubChem BioAssay AID720504 (National Center for Advancing Translational Sciences (NCATS), 2013) are described below.

Hit rate of the full screen: of about 360,000 compounds, about 10,000 (2.8%) were called active. Another 4% or so got no clear call; they are omitted. The call rests on the fitted dose curve; in most records, active means well fitted inhibition curve with a large enough effect; inconclusive means small, poorly fitted or top-dose-only effect; inactive means flat fitted curve, though single readings scatter. The full list was thinned out, with actives kept by preference.
On the % scale 0 is the no-effect control and ±100 the full control effect; potency means the concentration at half of the fitted maximal effect.

For the assay, the target named is Serine/threonine-protein kinase PLK1 (Homo sapiens) (UniProt P53350). In words: qHTS for Inhibitors of PLK1-PDB (polo-like kinase 1 - polo-box domain): Primary Screen. Further: nearly all actives have a fitted effect of over 65% in size. On max response, negative = inhibition: series mostly up to about 57 µM. The conditions noted are these: Plk1 PBD binding of FITC phosphopeptide, fluorescence polarization.
Serine/threonine-protein kinase PLK1 (Homo sapiens), sequence (P53350 whole entry, looked up, the tested form may be a part): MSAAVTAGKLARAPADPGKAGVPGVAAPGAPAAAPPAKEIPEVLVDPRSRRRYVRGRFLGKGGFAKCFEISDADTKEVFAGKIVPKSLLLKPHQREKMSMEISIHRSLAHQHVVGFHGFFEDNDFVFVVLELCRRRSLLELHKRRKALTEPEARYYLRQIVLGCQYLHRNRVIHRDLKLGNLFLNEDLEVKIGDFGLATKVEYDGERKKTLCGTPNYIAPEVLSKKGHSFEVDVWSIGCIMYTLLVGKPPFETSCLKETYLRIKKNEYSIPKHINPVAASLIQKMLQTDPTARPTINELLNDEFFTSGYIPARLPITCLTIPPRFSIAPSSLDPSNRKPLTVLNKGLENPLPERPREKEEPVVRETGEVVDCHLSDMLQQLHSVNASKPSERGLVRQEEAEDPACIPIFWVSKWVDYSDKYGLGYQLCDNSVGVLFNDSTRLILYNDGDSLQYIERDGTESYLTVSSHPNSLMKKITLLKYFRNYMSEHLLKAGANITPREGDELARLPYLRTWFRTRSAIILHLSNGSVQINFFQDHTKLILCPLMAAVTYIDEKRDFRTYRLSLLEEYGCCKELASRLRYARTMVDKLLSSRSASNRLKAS
Regarding `O=c1[nH]c(SCc2cccc(F)c2)nc2ccccc12`, the max response, negative = inhibition is -13.9% (inactive).
For `O=S(=O)(NC1CCCCC1N1CCC(O)CC1)c1ccc(Cl)cc1` (stereo unspecified), the max response, negative = inhibition was -6.48% (inactive).
For `Cc1cc(C)nc(NS(=O)(=O)c2ccc(N/C=C\C(=O)c3cccs3)cc2)n1`, the Potency is 26.7 µM (active).
As to `COC(=O)[C@]12CCCCC=C1N(Cc1ccccc1)C(=O)[C@H](CC(=O)NCc1ccc(C)o1)C2`, the max response, negative = inhibition was -1.64% (inactive).
With `COc1ccc(S(=O)(=O)N2CCOCC2)c(C)c1C`, the max response, negative = inhibition was -1.42% (inactive).
Consider `CCN1CCN(C2CCCCC2NS(=O)(=O)c2ccc(Cl)cc2)CC1` (stereo unspecified), for which the Potency was 26.7 µM (active).
For `Cc1ccc(S(=O)(=O)N2CCC(=O)N([C@H](COCc3ccccc3)C(C)C)CC2)cc1`, the max response, negative = inhibition is -7.98% (inactive).
For `COC(=O)c1sc(=S)n(-c2ccccc2)c1N`, the Potency is 10 µM (active).
In the case of `CCCCc1nnc(NC(=O)CSc2nc(C)cc(=O)[nH]2)s1`, the max response, negative = inhibition is -4.5% (inactive).
Turning to `CNc1ccc(SC#N)cc1`, the Potency is 23.8 µM (active).
For the compound `Cc1[nH]c2ccccc2c1C(=O)CN1CC(C)CC(C)C1` (stereo unspecified), the max response, negative = inhibition is -9.93% (inactive).
In the case of `COc1cccc(-c2nc(CS(=O)(=O)CC(=O)NCCc3ccc(OC)c(OC)c3)c(C)o2)c1`, the Potency is 18.9 µM (active).
`CC(C)n1ncc2c(C(=O)N3CCN(Cc4cccs4)CC3)cc(C3CC3)nc21`: the max response, negative = inhibition is -8.38% (inactive).
On to `COCCCN1C(=O)C(CC(=O)NCc2cccs2)CC(C(=O)N2CCOCC2)=C1C` (stereo unspecified), for which the max response, negative = inhibition was -4.29% (inactive).
Consider `COC(=O)c1nc(NC(=O)c2ccc(C(C)(C)C)cc2)n[nH]1`, for which the Potency is 3.77 µM (active).
As for `Cc1ccc(C(=O)Nc2c(-c3ccccc3)[nH][nH]c2=O)cc1`, the Potency was 23.8 µM (active).
As for `Cc1ccc(C(NC(=O)C2CCN(CCOc3ccc(Cl)cc3Cl)CC2)c2ccccn2)cc1` (stereo unspecified), the max response, negative = inhibition was -11.3% (inactive).
The same measure, in the same setting: in the case of `CCOc1ccc(CCN2C(=S)N([C@@H](CC(C)C)CN3CCC[C@@H]3CN3C(=S)NC[C@@H]3Cc3ccc(O)cc3)C[C@@H]2Cc2ccc(O)cc2)cc1` it was 5.13% (inactive).
As for `CC1(C(=O)NS(=O)(=O)c2ccc3ccccc3c2)CCN1C(=O)C1(c2ccc(Cl)cc2)CCC1` (stereo unspecified), the Potency was 42.3 µM (active).
As for `C[C@@H]1CN([C@H](C)CO)C(=O)CCCn2cc(nn2)CO[C@H]1CN(C)S(=O)(=O)c1ccc(Oc2ccccc2)nc1`, the max response, negative = inhibition is -19.7% (inactive).
Regarding `C[C@@H]1CN([C@@H](C)CO)C(=O)CCCn2nncc2CO[C@@H]1CN(C)S(=O)(=O)c1ccc(-c2ccccc2)cc1`, the max response, negative = inhibition is -14.2% (inactive).
Consider `Cc1ccc(NC(=O)COC(=O)CN2CCSC2=O)cc1F`, for which the max response, negative = inhibition was 3.55% (inactive).
As to `CC(C)Oc1ccc(CN2CCC2(C)C(=O)NCc2ccc(C(F)(F)F)cc2)cc1` (stereo unspecified), the max response, negative = inhibition is 6.37% (inactive).
In the case of `CCN(CC)S(=O)(=O)c1cccc(-c2n[nH]c(=S)n2/N=C/c2ccc(C(=O)OC)cc2)c1`, the Potency was 10.6 µM (active).
On to `Cc1cccc(C)c1NC(=O)CSc1nc2c([nH]1)c(=O)n(C)c(=O)n2C`, for which the max response, negative = inhibition is -5.89% (inactive).
Turning to `COc1ccc(N2CCN(C(=S)Nc3ccc(S(N)(=O)=O)cc3)CC2)cc1`, the Potency is 13.4 µM (active).
`CC(C)c1cc(C(=O)N(C)C2CCCN(Cc3ccccc3F)C2)n(C)n1` (stereo unspecified): the max response, negative = inhibition was -5.2% (inactive).
The same measure, in the same setting: the same measure for `COc1ccc(-c2cc3c(c4c2ccn4C)C2CCC3C2)cn1` (stereo unspecified): -0.384% (inactive); for `N#Cc1nc(COc2ccc(Cl)cc2)oc1N1CCCC1`: -6.72% (inactive); for `CC1(C(=O)NS(=O)(=O)c2ccc(C#N)cc2)CCN1C(=O)CC1CCCC1` (stereo unspecified): 1.71% (inactive).
On to `Cc1ccc(C(=O)N2CC(=O)Nc3ccc(F)cc3C2c2ccc(F)cc2)cc1` (stereo unspecified), for which the max response, negative = inhibition was 1.6% (inactive).
Still for that read-out and setting: in the case of `CN(C)CCOc1cccc(Br)c1` it was -4.17% (inactive); in that of `CCC(=O)N1CCCC1(C)C(=O)Nc1ccc2c(c1)CCN2C(C)=O` (stereo unspecified), -12.6% (inactive); in that of `CN=C1SC(CC(=O)Nc2ccc(C(=O)O)cc2)C(=O)N1C` (stereo unspecified), -12.2% (inactive).
Consider `CC1(C)OC(=O)C2=C(C[C@@H](C3CC3)O[C@H]2CCc2cccc(Cl)c2)O1`, for which the max response, negative = inhibition was 4.74% (inactive).
Consider `C[C@@H]1CN([C@@H](C)CO)S(=O)(=O)c2ccc(C#Cc3cccc(F)c3)cc2O[C@H]1CN(C)S(=O)(=O)c1cn(C)cn1`, for which the max response, negative = inhibition was -28.6% (inactive).
Still for that read-out and setting: in the case of `CC(=O)c1nn(-c2ccccc2)c(=Nc2ccccc2)cc1C` it was -4.39% (inactive); in that of `O=C1NC[C@H](CCCCN2C[C@H](Cc3ccc(O)cc3)N(CC3CCCCC3)C(=O)C2=O)N(CCc2ccccc2)C1=O`, -5.25% (inactive).
As for `O=C(Nc1ccc(Cl)cc1)c1csc([C@H]2C[C@H](O)[C@@H](CO)O2)n1`, the max response, negative = inhibition is -10.3% (inactive).
`O=C(C1CCN(Cc2ccc(Cl)cc2)CC1)N1CCN(Cc2ccc3c(c2)OCO3)CC1`: the max response, negative = inhibition is 2.77% (inactive).
Consider `C=CCOc1ccc(/C=N/n2cncn2)cc1OC`, for which the max response, negative = inhibition is -1.5% (inactive).
In the case of `CSc1ncnc2c1ncn2CCCNCC1CCCCC1`, the max response, negative = inhibition is 2.12% (inactive).
Consider `CCc1nc2ccc(C(=O)Nc3ccc(OC)c(OC)c3)cn2c1N(C)C(=O)c1cccc(OC)c1`, for which the max response, negative = inhibition was -6.83% (inactive).
In the case of `CC(=O)NC(c1ccccc1)c1nc(-c2cccc(C(C)C)c2)cs1` (stereo unspecified), the max response, negative = inhibition was 4.75% (inactive).
For `CCN(CC)S(=O)(=O)c1ccc(NC(=O)c2cccnc2Cl)c(NC(=O)c2cccnc2Cl)c1`, the Potency was 23.8 µM (active).
Regarding `Cc1cc(NC(=O)CSc2nc3cc(Cl)ccc3c(=O)n2Cc2ccco2)no1`, the Potency was 21.2 µM (active).
Consider `Cc1cccnc1C(NC(=O)C1CCN(Cc2ccc(Cl)c(Cl)c2)CC1)c1ccc(Cl)cc1` (stereo unspecified), for which the max response, negative = inhibition is -6.41% (inactive).
Consider `COc1cccc(N2C(=O)CC(N3CCc4ccccc4C3)C2=O)c1` (stereo unspecified), for which the max response, negative = inhibition is -2.65% (inactive).
In the case of `COc1ccc(/C=C2/C(=O)N(c3ccccc3)N=C2C)c(OC)c1`, the Potency was 18.9 µM (active).
As to `COc1ccc(-n2ncc3c(SCC(=O)NNC(C)=O)ncnc32)cc1`, the max response, negative = inhibition is 4.95% (inactive).
In the case of `CCCNC(=O)C1CC(=O)N(c2ccc(OCc3ccccc3)cc2)C1` (stereo unspecified), the max response, negative = inhibition is 3.86% (inactive).
On to `CC(C)(C)Cc1c(C2CCCCC2)nc2ccc(Br)cn12`, for which the max response, negative = inhibition is 3.52% (inactive).
Consider `CCc1ccccc1NC(=O)CN(C)S(=O)(=O)c1ccc2c(c1)c(=O)n(C)c(=O)n2C`, for which the max response, negative = inhibition was -2.91% (inactive).
On to `O=C(Nc1ccc(N2CCOCC2)cc1)c1ccc2c(c1)OCO2`, for which the Potency was 26.7 µM (active).
`COC(=O)[C@]12CCCCC=C1N(Cc1ccc3c(c1)OCO3)C(=O)[C@H](CC(=O)NCc1cccs1)C2`: the max response, negative = inhibition is -8.01% (inactive).
Still for that read-out and setting: the same measure for `O=C(C[C@H]1CC[C@@H](NC(=O)c2ccncc2)[C@@H](CO)O1)NCC1CC1`: -5.23% (inactive); for `CC(C)Cc1ccc(-c2cc3nc(NCc4cccc(Cl)c4)ccn3n2)cc1`: -0.174% (inactive); for `CCn1c(/C=N/NC(=O)c2ccc(OC)cc2)nc2ccccc21`: 1.71% (inactive).
On to `CN(C)C(CNC(=O)c1cccc(S(=O)(=O)N2CCc3ccccc3C2)c1)c1ccccc1` (stereo unspecified), for which the max response, negative = inhibition was -5.08% (inactive).
`COc1ccc([C@H]2N[C@]3(CCCN(Cc4ccco4)C3=O)[C@H]3C(=O)N(C)C(=O)[C@@H]23)cc1`: the max response, negative = inhibition is -10.5% (inactive).
For `CCc1nnc(SCc2cccc(F)c2)nc1CC`, the max response, negative = inhibition was 1.21% (inactive).
On to `COCCNC(=O)CSc1nc(N)c(NC(=O)c2ccco2)c(=O)[nH]1`, for which the max response, negative = inhibition was -1.47% (inactive).
On the same count and under the same terms, the same measure for `OC[C@@H]1CN(Cc2ccncc2)C[C@H](n2cnc3c(N4CCN(c5ccccc5)CC4)ncnc32)O1`: -12.1% (inactive); for `COc1ccc(C(C)(O)c2nc(-c3ccc(C)c(C)c3)cs2)cc1` (stereo unspecified): -4.12% (inactive).
Regarding `CCN(CC)S(=O)(=O)c1cccc(NC(=O)c2ccc(S(=O)(=O)N3CCCC3)cc2)c1`, the max response, negative = inhibition was 2.45% (inactive).
`CC(=O)c1cccc(-c2cnc3c(NC=O)cc(-c4cccc(C(=O)N(C)C)c4)cn23)c1`: the max response, negative = inhibition is -7.52% (inactive).
Regarding `COc1cc(C(O)c2nc(-c3cccc(C(=O)O)c3)cs2)ccc1F` (stereo unspecified), the max response, negative = inhibition is 2.95% (inactive).
On the same count and under the same terms, in the case of `Cc1ccc(CN(C)C[C@@H]2OCc3cnnn3CCCC(=O)N([C@@H](C)CO)C[C@H]2C)cc1` it was -4.71% (inactive).
As for `O=C(Nc1cccc2cccnc12)c1ccc2sc([C@H]3C[C@H](O)[C@@H](CO)O3)nc2c1`, the max response, negative = inhibition was 3.77% (inactive).
Same read-out and setting: the same measure for `CC1(C)CC(=O)C=C(c2ccccc2CO)C1=O`: -0.138% (inactive).
Take `COCCn1c(SCC(=O)Nc2ccc(F)cc2F)nc2c(c1=O)SCC2`: the max response, negative = inhibition is 10.8% (inactive).
Take `COc1c(O)ccc2c1CN1CCc3cc4c(cc3C1C2)OCO4` (stereo unspecified): the Potency was 23.8 µM (active).
As for `CCCn1c(=N)n(CC(=O)c2ccc(Cl)c(Cl)c2)c2ccccc21`, the max response, negative = inhibition was -14% (inactive).
For the compound `CC(C)(C)S(=O)N1Cc2cc(C(=O)NCCCN3CCOCC3)nc(-c3cccc(-c4cc5ccccc5o4)c3)c2[C@H]1CCO` (stereo partly specified), the max response, negative = inhibition was -5.28% (inactive).
For the compound `CN(Cc1c(F)cccc1Cl)C(=O)COC(=O)Cn1cnc2ccccc2c1=O`, the max response, negative = inhibition was -0.103% (inactive).
Turning to `N#Cc1c(N)sc2c1CCN(C(=O)OCc1ccccc1)C2`, the Potency was 23.8 µM (active).
In the case of `Cn1c(SCC(=O)Nc2nccs2)nnc1-c1cccnc1`, the max response, negative = inhibition was -6.93% (inactive).
On to `CN(Cc1ccccc1)C(=O)CCNC(=O)Cn1cnc2ccccc2c1=O`, for which the max response, negative = inhibition was -6.79% (inactive).
As to `COc1ccc(CNC(=O)CN2C(=O)c3ccccc3S2(=O)=O)cc1`, the Potency was 26.7 µM (active).
Regarding `O=S1(=O)CC(N2CCN(Cc3ccccc3F)CC2)CN1Cc1cn(Cc2cccc(C(F)(F)F)c2)nn1` (stereo unspecified), the max response, negative = inhibition is -2.54% (inactive).
On to `Cc1oc2c(F)c(F)c(F)c(F)c2c1S(=O)(=O)Nc1cccc(C(F)(F)F)c1`, for which the Potency was 37.7 µM (active).
Consider `COc1ccc(N2C(=O)CC(Sc3n[nH]c(-c4ccc(C)cc4)n3)C2=O)cc1` (stereo unspecified), for which the Potency is 18.9 µM (active).
Take `CC1(C(=O)NCc2ccc3c(c2)OCO3)CCN1C(=O)Cc1cccs1` (stereo unspecified): the max response, negative = inhibition was 10.1% (inactive).
Same read-out and setting: the same measure for `CC(C)(C)c1ccc(S(=O)(=O)NC(=O)C2(C)CCN2C(=O)CC2CC2)cc1` (stereo unspecified): -12% (inactive); for `CCCCC(=O)N(C)c1c(CC)nc2c(OCc3ccc(S(C)(=O)=O)cc3)cccn12`: -6.21% (inactive).
Regarding `COC(=O)C1=C(C)N(C)C(=S)NC1c1ccccc1` (stereo unspecified), the max response, negative = inhibition is -7.92% (inactive).
